For 7 compounds, Potency and max response results are on record in PubChem BioAssay (Tox21).

The structures appear in SMILES notation. Where “and” joins values, the source holds several entries; their conditions need not be identical. Equal entries are not always repeated. A number with no mark means an inactive call. Records with an inconclusive call do not appear. Calls of active or inactive are those of the source. Calls come from the whole dose curve; as a rule, active = well fitted curve in the direction sought with a large enough effect in the repeat runs; inconclusive = weak or mixed curves; inactive = no such curve, though single readings can be large; an effect the other way counts as inactive or inconclusive.

Test [1] in a line: A CellTox Green Cytotoxicity Assay to monitor cytotoxicity in HEK293 cells - 40 hour (AID 1224871). Note: nearly all actives have a fitted effect of over 45% in size. Note: potency is the fitted concentration of half-maximal effect. In short, it runs like this: (§1)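 Fluorescence intensity, read at 0, 8, 16, 24, 32 and 40 h of compound treatment, reflected dye binding to DNA of dead HEK293 cells; compounds (23 nL, DMSO) were added 5 h after plating cells with reagent.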
Test [2] can be described thus: qHTS RealTime-Glo MT Cell Viability Assay in HEK293 cells - 16 hour (AID 1224872). Note: nearly all actives have a fitted effect of over 50% in size. Note: potency is the fitted concentration of half-maximal effect. In short, it runs like this: (§2)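 Assay medium contained NanoLuc luciferase plus cell-permeant prosubstrate, added with HEK293 cells at 600 cells/well. After 5 h at 37 C/5% CO2 compounds were added; plates stayed at 37 C for 40 h with serial luminescence reads.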
Test [3] in a line: qHTS RealTime-Glo MT Cell Viability Assay in HepG2 cells - 8 hour (AID 1224873). Note: nearly all actives have a fitted effect of over 55% in size. Note: potency is the fitted concentration of half-maximal effect. An outline of the steps: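 Real-time viability: cells seeded at 600 per well together with NanoLuc and cell-permeant prosubstrate, compounds added after 5 h incubation. Luminescence tracked at 0, 8, 16, 24, 32 and 40 h of exposure.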
In general terms: In qHTS, concentration-response curves come from the screen itself.

Test [4] in a line: qHTS RealTime-Glo MT Cell Viability Assay in HEK293 cells - 40 hour (AID 1224874). Note: nearly all actives have a fitted effect of over 50% in size. Note: potency is the fitted concentration of half-maximal effect. To be noted: RealTime-Glo luminescence; max response: active compounds read low. An outline of the steps:
(§3)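 Viable HEK293 cells reduce a cell-permeant prosubstrate; the product diffuses out and is consumed by NanoLuc in the medium to give light. Compounds went in after a 5 h incubation and plates were read over the treatment course.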

A short description of test [5]: A CellTox Green Cytotoxicity Assay to monitor cytotoxicity in HEK293 cells - 24 hour (AID 1224875). Note: nearly all actives have a fitted effect of over 45% in size. Note: potency is the fitted concentration of half-maximal effect. In short, it runs like this:
as §1

Test [6] is described as follows: A CellTox Green Cytotoxicity Assay to monitor cytotoxicity in HepG2 cells - 16 hour (AID 1224876). Note: nearly all actives have a fitted effect of over 45% in size. Note: potency is the fitted concentration of half-maximal effect. In short, it runs like this:
(§4)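 Using 1536-well format, dye-containing HepG2 suspension was seeded, allowed 5 h at 37 C/5% CO2, dosed by pintool with compounds, positive and negative controls, and imaged for fluorescence across 40 h.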

The nature of test [7]: qHTS RealTime-Glo MT Cell Viability Assay in HepG2 cells - 32 hour (AID 1224877). Note: nearly all actives have a fitted effect of over 55% in size. Note: potency is the fitted concentration of half-maximal effect. In short, it runs like this: (§5)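 qHTS, HepG2, 600 cells/well, RealTime-Glo (NanoLuc + prosubstrate) added with cells; 5 h preincubation; DMSO compound addition; 37 C; luminescence at 0/8/16/24/32/40 h.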
Test [8] can be described thus: A CellTox Green Cytotoxicity Assay to monitor cytotoxicity in HepG2 cells - 24 hour (AID 1224878). Note: nearly all actives have a fitted effect of over 45% in size. Note: potency is the fitted concentration of half-maximal effect. In short, it runs like this: as §4
The nature of test [9]: A CellTox Green Cytotoxicity Assay to monitor cytotoxicity in HepG2 cells - 40 hour (AID 1224879). Note: nearly all actives have a fitted effect of over 40% in size. Note: potency is the fitted concentration of half-maximal effect. In short, it runs like this:
as §4

A short description of test [10]: qHTS RealTime-Glo MT Cell Viability Assay in HEK293 cells - 0 hour (AID 1224880). An outline of the steps:
as §3

Test [11] is described as follows: A CellTox Green Cytotoxicity Assay to monitor cytotoxicity in HEK293 cells - 32 hour (AID 1224881). Note: nearly all actives have a fitted effect of over 40% in size. Note: potency is the fitted concentration of half-maximal effect. An outline of the steps:
as §1

A short description of test [12]: A CellTox Green Cytotoxicity Assay to monitor cytotoxicity in HepG2 cells - 0 hour (AID 1224882). Note: nearly all actives have a fitted effect of over 35% in size. In short, it runs like this:
as §4

A short description of test [13]: A CellTox Green Cytotoxicity Assay to monitor cytotoxicity in HepG2 cells - 32 hour (AID 1224883). Note: nearly all actives have a fitted effect of over 50% in size. Note: potency is the fitted concentration of half-maximal effect. In short, it runs like this:
as §4

A short description of test [14]: A CellTox Green Cytotoxicity Assay to monitor cytotoxicity in HEK293 cells - 8 hour (AID 1224884). Note: nearly all actives have a fitted effect of over 35% in size. Note: potency is the fitted concentration of half-maximal effect. An outline of the steps: as §1
The nature of test [15]: qHTS RealTime-Glo MT Cell Viability Assay in HepG2 cells - 16 hour (AID 1224885). Note: nearly all actives have a fitted effect of over 50% in size. Note: potency is the fitted concentration of half-maximal effect. In short, it runs like this: as §5
Test [16] in a line: qHTS RealTime-Glo MT Cell Viability Assay in HEK293 cells - 24 hour (AID 1224886). Note: nearly all actives have a fitted effect of over 50% in size. Note: potency is the fitted concentration of half-maximal effect. An outline of the steps: as §2
Test [17] is described as follows: qHTS RealTime-Glo MT Cell Viability Assay in HEK293 cells - 8 hour (AID 1224887). Note: nearly all actives have a fitted effect of over 50% in size. Note: potency is the fitted concentration of half-maximal effect. An outline of the steps: as §3
Test [18] in a line: A CellTox Green Cytotoxicity Assay to monitor cytotoxicity in HEK293 cells - 16 hour (AID 1224888). Note: nearly all actives have a fitted effect of over 35% in size. Note: potency is the fitted concentration of half-maximal effect. An outline of the steps: as §1
Test [19] can be described thus: qHTS RealTime-Glo MT Cell Viability Assay in HepG2 cells - 0 hour (AID 1224889). Note: nearly all actives have a fitted effect of over 50% in size. In short, it runs like this: as §5
Test [20] is described as follows: A CellTox Green Cytotoxicity Assay to monitor cytotoxicity in HepG2 cells - 8 hour (AID 1224890). Note: nearly all actives have a fitted effect of over 45% in size. Note: potency is the fitted concentration of half-maximal effect. An outline of the steps:
as §4
% is set by controls: 0 for no effect and ±100 for the full control effect.

On to `C#CC1(O)CC[C@H]2[C@@H]3CCC4=CCCC[C@@H]4[C@H]3CC[C@@]21C` (some centres not stated), for which the Potency in test [1] is 34.7 µM (active) and 21.3 µM (active); in test [2] it was 19.5 µM (active) and 21.3 µM (active); in test [3], 21.3 µM (active); in test [4], 19.5 µM (active) and 19 µM (active); in [5], 21.9 µM (active) and 21.3 µM (active); in [6], 34.7 µM (active) and 19 µM (active). Also, the Potency in test [7] was 23.9 µM (active); in test [8], 34.7 µM (active) and 19 µM (active); in [9], 38.9 µM (active) and 21.3 µM (active); in [11], 24.5 µM (active) and 21.3 µM (active); in test [13], 34.7 µM (active) and 19 µM (active); in test [14], 17.4 µM (active) and 23.9 µM (active). The Potency was 23.9 µM (active) in [15]; 17.4 µM (active) and 16.9 µM (active) in [16]; 21.3 µM (active) in test [17]; 24.5 µM (active) and 21.3 µM (active) in test [18]; 24.5 µM (active) and 21.3 µM (active) in test [20]. Moreover, the Potency entry in test [10], in test [12] and in test [19] was “inactive” each time.
Turning to `C=Cc1cccc(C)c1`, the Potency entry in test [1], in test [2], in test [3], in test [5], in [6] and in [7] was “inactive” throughout. Moreover, the Potency result in test [8], in [9], in test [10], in [11], in test [12] and in [13] was “inactive” each time. The Potency result in [14], in [15], in test [16], in test [17], in test [18] and in test [19] was “inactive” in each case. In addition, the Potency entry in [20] was “inactive”. For the same compound, the max response in [4] was -2.09% and 3.82%.
Regarding `Clc1sc(Cl)c(Cl)c1Cl`, the Potency result in test [1], in test [2], in [3], in test [5], in [6] and in test [7] was “inactive” in each case. Besides, the Potency entry in test [8], in test [9], in [10], in test [12], in [13] and in [14] was “inactive” each time. Besides, the Potency entry in [15], in test [16], in [17], in test [18], in test [19] and in test [20] was “inactive” each time. In test [4], the max response is 7.4%.
As to `OCC(F)(F)F`, the Potency result in test [1], in [2], in test [3], in test [5], in test [6] and in test [7] was “inactive” throughout. The Potency result in test [8], in test [9], in test [10], in test [11], in [12] and in test [13] was “inactive” each time. Further, the Potency result in test [14], in test [15], in [16], in [17], in test [18] and in [19] was “inactive” throughout. The Potency entry in test [20] was “inactive”. For the same compound, in test [4], the max response is 19.1%.
For `O=c1c(O)c(-c2ccc(O)cc2O)oc2cc(O)cc(O)c12`, the Potency result in test [1], in [2], in [3], in test [5], in test [7] and in [10] was “inactive” in each case. Moreover, the Potency result in [12], in test [14], in [15], in [16], in test [17] and in test [18] was “inactive” each time. Moreover, the Potency result in [20] was “inactive”. The max response in test [4] is 7.77%.
For the compound `C#C[C@]1(O)CC[C@H]2[C@@H]3[C@H](C)CC4=C(CCC(=O)C4)[C@H]3CC[C@@]21C`, the Potency entry in test [1], in test [2], in [3], in test [5], in test [7] and in test [8] was “inactive” each time. The Potency entry in [9], in test [10], in [11], in [12], in test [13] and in test [14] was “inactive” in each case. The Potency result in [15], in test [16], in [17], in test [18], in [19] and in [20] was “inactive” each time. In addition, the max response in test [4] is -25.5%.
Regarding `CCC(=O)OC(=O)CC`, the Potency result in test [1], in test [2], in test [3], in test [5], in test [6] and in test [7] was “inactive” in each case. In addition, the Potency result in test [8], in test [9], in test [10], in test [11], in test [12] and in test [13] was “inactive” in each case. The Potency entry in test [14], in test [15], in test [16], in test [17], in test [18] and in [19] was “inactive” each time. In addition, in test [20], the Potency entry is “inactive”. Further, the max response in [4] is 0.495%.
